In the library only some 18% were active in any assay of this set; here they are far more common.
CtBP-E1A inh = qHTS Assay for Inhibitors of the CtBP/E1A Interaction; AlphaScreen GST-E1A/His-CtBP binding, 1536-well; active compounds read low; CtBP / adenovirus E1A interaction (AlphaScreen); 0.49% of 340,000 active; activity change, % (concentration not given with the values); in the data active means activity change below about -65%; inconclusive means mostly about -30% to -63%
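Homogeneous bead-based format: GST-tagged E1A captured on glutathione donor beads, His-tagged CtBP on nickel acceptor beads; compounds precede bead addition by 2 h at 37 °C.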
IL-1B inflam inh = qHTS for Inhibitors of Inflammasome Signaling: IL-1-beta AlphaLISA Primary Screen; 4.7% of 360,000 active; AID 743279, 2014; activity change, % at 57.5 µM; THP-1 LPS/ATP IL-1B secretion, AlphaLISA, 16 h; active compounds read low; in the data active means activity change below about -50%; inconclusive means mostly about -30% to -49%
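Secreted IL-1B measured by AlphaLISA bead assay after 16 h compound exposure of THP-1 cells; compounds (final up to 57.5 uM) added 1 h before LPS (250 ng/mL) and ATP (1.25 mM) stimulation; lower signal means less secretion.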
TDP1 inh = qHTS Assay for Inhibitors of Tyrosyl-DNA Phosphodiesterase (TDP1). Potency, µM (titrated, usually from 130 µM), without a hit: top-dose activity change, negative = inhibition, actives largely listed as inhibitors. 0.28% of 350,000 active. recombinant TDP1, AlphaScreen DNA substrate cleavage; further: potency means the concentration at half of the fitted maximal effect; nearly all actives have a fitted effect of over 40% in size
Target sequence (Q9NUW8 whole entry, looked up): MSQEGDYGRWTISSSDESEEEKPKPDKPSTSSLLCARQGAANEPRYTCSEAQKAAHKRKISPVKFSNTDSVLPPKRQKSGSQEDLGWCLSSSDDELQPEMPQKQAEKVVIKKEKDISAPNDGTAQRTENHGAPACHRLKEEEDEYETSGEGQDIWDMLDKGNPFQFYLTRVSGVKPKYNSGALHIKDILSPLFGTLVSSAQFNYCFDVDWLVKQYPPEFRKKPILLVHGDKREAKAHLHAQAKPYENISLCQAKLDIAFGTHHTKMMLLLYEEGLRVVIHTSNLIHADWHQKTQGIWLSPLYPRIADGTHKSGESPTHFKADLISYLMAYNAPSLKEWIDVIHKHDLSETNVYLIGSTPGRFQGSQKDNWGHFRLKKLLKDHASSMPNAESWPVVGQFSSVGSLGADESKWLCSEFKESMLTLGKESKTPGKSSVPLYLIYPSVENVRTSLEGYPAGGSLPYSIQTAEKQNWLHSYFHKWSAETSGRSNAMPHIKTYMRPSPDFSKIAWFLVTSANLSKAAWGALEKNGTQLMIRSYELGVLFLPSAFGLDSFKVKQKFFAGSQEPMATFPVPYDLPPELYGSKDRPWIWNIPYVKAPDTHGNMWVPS
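Signal: AlphaScreen proximity between streptavidin donor and anti-FITC acceptor beads on intact substrate. Reaction: Tdp1 1 nM, substrate 15 nM final, 5 min RT after 15 min compound preincubation.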
DT40 TDP1 CPT = qHTS for Inhibitors of human tyrosyl-DNA phosphodiesterase 1 (TDP1): qHTS in cells in presence of CPT; 12% of 420,000 active; chicken DT40 Tdp1-/-;hTDP1 cells + 20 nM CPT, ATP luminescence, 48 h; Potency, µM (highest dose often 46.2 µM), without a hit: at the top dose activity change, negative = growth inhibition, actives largely listed as inhibitors; AID 686979, 2013; further: potency means the concentration at half of the fitted maximal effect; nearly all actives have a fitted effect of over 55% in size
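Chicken DT40 Tdp1-/- cells complemented with human TDP1, 400 cells/well, exposed to compounds plus 20 nM camptothecin for at least 48 h at 37 C; viability read as ATP content by CellTiter-Glo luminescence.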
TDP1 cell noCPT = qHTS for Inhibitors of human tyrosyl-DNA phosphodiesterase 1 (TDP1): qHTS in cells in absence of CPT. Potency, µM (series often up to 46.2 µM), inactives show at the top dose activity change, negative = growth inhibition, actives largely listed as inhibitors. 15% of 420,000 active. DT40 Tdp1-/- hTDP1 cells, no CPT, ATP luminescence, 48 h; further: potency means the concentration at half of the fitted maximal effect; nearly all actives have a fitted effect of over 55% in size
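Camptothecin absent (DMSO only). Human TDP1-complemented DT40 knockout cells, 400 cells/well, 37 °C for minimum 48 hr; ATP measured via CellTiter-Glo, 30 min dark incubation, luminescence.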
Six1-Eya2 inh = qHTS Assay for Inhibitors of the Six1/Eya2 Interaction. Homeobox protein SIX1 (Homo sapiens) + Protein phosphatase EYA2 (Homo sapiens), …. AlphaScreen GST-Six1/His-Eya2 binding, biochemical; active compounds read low. activity change, % (concentration not given with the values). 0.56% of 360,000 active; in the data active means activity change below about -65%; inconclusive means mostly about -30% to -63%
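Homogeneous AlphaScreen proximity assay pairing GST-Six1 with His-tagged Eya2 (added as 5X mix: 250 nM and 500 nM) in 50 mM Tris pH 8.0, 300 mM NaCl, 1 mM TCEP. Glutathione donor and nickel acceptor beads; 1 h, 37 °C, dark.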
The depositor's hits bear a star; ? = inconclusive; . = no result given; [ ] = remark or other dose. Unless noted, the call rests on the fitted dose curve; in most records, active means well fitted curve in the direction sought with a large enough effect; inconclusive means small, poorly fitted or top-dose-only effect, or another doubt; inactive means no such curve, though single readings can be large; an effect the other way counts as inactive or inconclusive. On the % scale 0 is the no-effect control and ±100 the full control effect.

SMILES	CtBP-E1A inh	IL-1B inflam inh	TDP1 inh	DT40 TDP1 CPT	TDP1 cell noCPT	Six1-Eya2 inh
N#CCCN(Cc1ccccc1)C(=S)NC(=O)c1ccccc1	1.0	26.7	5.3%	9.2µM*	9.2µM*	1.9
CCOC(=O)c1cnc2c(ccc3ccccc32)c1Cl	5.9	-12.1	.	2.8%	-4.0%	10.9
CCOC(=O)c1c(C)[nH]c(C(=O)COC(=O)CCNS(=O)(=O)c2ccc(NC(C)=O)cc2)c1C	.	-3.1	0.3%	0.3%	-14.7%	-12.3
Cc1cc(C(=O)N(C)CC(=O)Nc2ccccc2C(F)(F)F)c(C)o1	3.7	-28.5	2.1%	16.4µM*	23.1µM*	0.4
O=C(O)c1ccc(NC(=O)c2ccccc2Br)c(NC(=O)c2ccccc2Br)c1	.	-8.5	5.5%	1.4%	-2.9%	-0.5
c1ccc(Nc2c(-c3ccccc3)nc3ncccn23)cc1	.	.	-2.5%	?	?	.
Cc1ccc(S(=O)(=O)NCc2ccncc2)c(C)c1C	-7.6	-5.7	2.8%	1.84µM*	1.3µM*	-4.6
CCCCOc1ccc(C(=O)NCCS(=O)(=O)N2CCN(c3ccccc3OC)CC2)cc1	.	.	6.5%	5.8µM*	7.31µM*	.
O=C(Nc1nnc(SCc2ccc(F)cc2)s1)c1ccco1	3.5	10.8	7.1%	-7.9%	-12.5%	7.7
COC(=O)COc1ccc(C2NC(=O)NC(c3ccccc3)=C2C(C)=O)cc1OC (stereo not given)	-3.5	22.2	6.7%	-7.1%	-19.1%	-15.5
Clc1ccccc1-c1cnc2sc(NCc3ccc4c(c3)OCO4)nn12	-2.4	-5.6	.	?	14.6µM*	-0.4
Cc1cccc(NC(=O)c2ccc(CNS(=O)(=O)c3ccc4c(c3)C(C)(C)C(=O)N4C)cc2)c1	.	.	-5.1%	20.6µM*	11.6µM*	.
COc1ccccc1N1CCN(S(=O)(=O)CCNC(=O)Cc2ccc(F)cc2)CC1	10.7	-3.7	.	20.6µM*	?	-4.1
O=C(CN1C(=O)COc2ccc(S(=O)(=O)N3CCCC3)cc21)N1CCN(c2ccc(F)cc2)CC1	.	.	3.8%	.	.	.
Cc1ccc(N(CC(=O)NCCSc2nc3ccccc3s2)S(=O)(=O)c2ccccc2)c(C)c1	-7.8	-9.3	0.0%	?	25.9µM*	-5.9
CCNCc1ccc(OCc2cccs2)c(OCC)c1	.	16.5	2.7%	?	-21.8%	8.1
CCOC(=O)C1CCN(CC(=O)Nc2cc(S(=O)(=O)N3CCOCC3)ccc2C)CC1	-1.9	-17.4	.	13.0%	-20.4%	-18.9
COC(=O)c1ccc(CSc2nnc(-c3c[nH]c4ccccc34)n2C)o1	-8.5	-0.8	8.8%	23.1µM*	13µM*	-2.4
COc1ccccc1NC(=O)c1c([N+](=O)[O-])cnn1C	.	-11.6	1.41µM*	-2.5%	-14.7%	1.8
CCCC(=O)Nc1cccc(NC(=O)Cc2ccc(Cl)cc2)c1	-1.1	-9.8	.	-12.4%	-29.3%	1.8
CC(C)(C)c1nc(SCC(=O)NCc2ccco2)c2ccccc2n1	-5.0	-0.3	3.8%	?	?	-11.6
CN(C)CCCNC(=O)C[C@H]1C[C@H](C(=O)N2CCCCC2)[C@@]2(C)c3[nH]c4ccc(Cl)cc4c3CCN2C1=O	-1.2	-11.8	-9.3%[56.1 µM]	?	?	-6.8
NC(=O)C1CCN(CCC(=O)Nc2ccc(F)c(F)c2)CC1	3.0	-6.2	.	5.6%	-3.1%	1.3

Compound activity as filed in PubChem.
